Screens (PubChem)
IL-1B inflam inh: blocks inflammasome-driven IL-1 beta release. THP-1 LPS/ATP IL-1B secretion, AlphaLISA, 16 h; hits give low values. activity change, % at 57.5 µM. 4.7% of 360,000 active; in the data active = activity change below about -50%; inconclusive = mostly about -30% to -49%
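Secreted IL-1B measured by AlphaLISA bead assay after 16 h compound exposure of THP-1 cells; compounds (final up to 57.5 uM) added 1 h before LPS (250 ng/mL) and ATP (1.25 mM) stimulation; lower signal means less secretion.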
MCF10A rerep: DNA re-replication induction in MCF 10a cells; Potency, µM (top dose mostly 46.1 µM), actives largely listed as activators; MCF 10A DNA re-replication, Hoechst nuclear intensity, 48 h; AID 624296; 2.9% of 350,000 active; note: nearly all actives have a fitted effect of over 50% in size
KB-V1 cytotox: KB-V1 MDR subline cytotoxicity | KB-V1 MDR cells viability, CellTiter-Glo, 72 h | 3.4% of 400,000 active | Potency, µM (series often up to 46.1 µM), actives largely listed as cytotoxic | AID 1347076; note: nearly all actives have a fitted effect of over 60% in size
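qHTS viability screen in drug-selected KB-V1 MDR cells: 72 h compound treatment at 37 degrees C, ATP luminescence end point.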
SW480 rerep: DNA re-replication induction in SW480 cells; SW480 DNA re-replication, Hoechst DNA content imaging, 48 h; Potency, µM (doses to about 46.1 µM), most hits filed as activators; 1.8% of 340,000 active; AID 624297; note: nearly all actives have a fitted effect of over 55% in size
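Image-based DNA-content assay: after two days of treatment, nuclei were labelled with the DNA dye Hoechst and imaged, and hits were compounds raising the count of nuclei showing high fluorescence intensity.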
KB-3-1 tox: KB-3-1 parental cell cytotoxicity; KB-3-1 viability, CellTiter-Glo ATP luminescence, 72 h; Potency, µM (doses to about 46.1 µM), hits mostly cytotoxic; 1.4% of 400,000 active; note: nearly all actives have a fitted effect of over 60% in size
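Parental KB-3-1 adenocarcinoma cells in phenol-red-free DMEM with 10% FBS were pin-treated with compounds at several concentrations, incubated 72 h at 37 °C, and viability read by CellTiter-Glo luminescence; concentration-effect curves were fitted after normalization.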
Large screens that a line does not name were inactive. A selection: hits, their analogues and other compounds. The true share with any hit is near 9.9%. Unless noted, calls come from the whole dose curve; as a rule, active = well fitted curve in the direction sought with a large enough effect; inconclusive = small, poorly fitted or top-dose-only effect, or another doubt; inactive = no such curve, though single readings can be large; an effect the other way counts as inactive or inconclusive.

Cc1ccc(OCC(=O)OC(C)CN2CCCCC2)cc1 (stereo not drawn)	MCF10A rerep 1µM
FC(F)(F)c1cccc(-c2nn[nH]n2)c1	none
COC(=O)/C=C1\SC(=NC(=O)c2ccc(-c3ccccc3)cc2)NC1=O	MCF10A rerep inconclusive
CCCC(c1c(C)n(C)n(-c2ccccc2)c1=O)c1c(C)n(C)n(-c2ccccc2)c1=O	KB-V1 cytotox inconclusive, KB-3-1 tox 21µM
COc1cc(C(=O)NCC(c2ccco2)N2CCOCC2)cc(OC)c1OC (stereo not drawn)	none
CCOC(=O)Cn1nc(C)c(NC(=O)c2cccc([N+](=O)[O-])c2)c1C	none
Cc1cc(N(C)NC(=S)Nc2ccccc2)nc(C)n1	SW480 rerep 1.84µM
Cc1ccc(NC(=O)c2cc(S(=O)(=O)N3CCCc4ccccc43)ccc2F)cc1F	KB-3-1 tox 25.9µM (no result: IL-1B inflam inh, MCF10A rerep, SW480 rerep)
COc1cc(C2C=C(c3cccs3)Nc3ncnn32)cc(OC)c1OC (stereo not drawn)	MCF10A rerep inconclusive, KB-V1 cytotox 3.7µM, SW480 rerep inconclusive, KB-3-1 tox 1µM
COc1ccc2nc(SCC(=O)O)nc(C)c2c1	none
Cc1cc(C)cc(N2C(=O)CC(Sc3ncn[nH]3)C2=O)c1 (stereo not drawn)	SW480 rerep inconclusive
CN(C)CCN(C)Cc1ccccc1Sc1cccc2ccccc12	IL-1B inflam inh -105.0, MCF10A rerep inconclusive, KB-V1 cytotox 23.1µM, SW480 rerep inconclusive, KB-3-1 tox inconclusive
O=C(c1ccc(COc2ccccc2Br)o1)N1CCN(c2ccccn2)CC1	MCF10A rerep inconclusive
N#Cc1ccc(CC(C(=O)O)N2Cc3ccccc3C2=O)cc1 (stereo not drawn)	KB-V1 cytotox inconclusive, SW480 rerep inconclusive
CCOC(=O)c1sc2nc3c(SCCC#N)cc(C(=O)c4cc(F)ccc4O)cn3c(=O)c2c1C	none
CN(CC(=O)Nc1ccc(F)cc1)C(=O)COC(=O)/C=C/c1ccc(OC(F)F)cc1	IL-1B inflam inh -87.4
COc1ccc(N(C(=O)CCl)C(C(=O)NCCc2ccccc2)c2cccs2)cc1Cl (stereo not drawn)	IL-1B inflam inh -103, MCF10A rerep 6.5µM, KB-V1 cytotox 13µM, SW480 rerep inconclusive, KB-3-1 tox 8.2µM
COC(=O)[C@@H]1Cc2c([nH]c3ccccc23)C(C)(C)N1C(=O)CCl	IL-1B inflam inh -98, MCF10A rerep 18µM, KB-V1 cytotox inconclusive, SW480 rerep 6.5µM, KB-3-1 tox inconclusive
COc1ccc(NC(=O)c2cc(-c3ccccc3)nc3c2cnn3C(C)C)cc1	IL-1B inflam inh -70, MCF10A rerep inconclusive, SW480 rerep inconclusive, KB-3-1 tox inconclusive
CCOC(=O)CN(Cc1ccccc1)S(=O)(=O)c1ccc(NC(C)=O)cc1	KB-V1 cytotox 15µM
O=C1/C(=C\c2cccc(O)c2)SC(=S)N1Cc1ccccc1	MCF10A rerep inconclusive
COc1ccc(Nc2nc(-c3cccs3)nc3ccccc23)cc1S(=O)(=O)N1CCOCC1	IL-1B inflam inh -66, MCF10A rerep inconclusive, KB-V1 cytotox inconclusive, SW480 rerep inconclusive, KB-3-1 tox inconclusive
O=[N+]([O-])c1ccc(C2CCCC/C2=N\OCc2cccc(F)c2)c([N+](=O)[O-])c1 (stereo not drawn)	KB-V1 cytotox 10µM
COc1ccc(O)c(/C=N/Nc2nc3ccccc3[nH]2)c1	none
COC(=O)/C(=C(O)\C=C\c1ccccc1[N+](=O)[O-])c1nc2ccccc2[nH]1	IL-1B inflam inh inconclusive
CN(C)CCNC(=O)/C(=C/c1ccc(-c2ccc(Cl)cc2)o1)NC(=O)c1ccccc1	IL-1B inflam inh -93, MCF10A rerep inconclusive, SW480 rerep inconclusive, KB-3-1 tox inconclusive
CCOc1ccccc1NC(=O)c1ccccc1N(C)S(=O)(=O)c1ccc(C)cc1	KB-V1 cytotox 12µM, KB-3-1 tox inconclusive
CCSc1nnc(CNC(=O)C23CC4CC(CC(C4)C2)C3)n1C1CCCCC1	none
COc1cccc(C2=CC(c3cccs3)n3nnnc3N2)c1 (stereo not drawn)	MCF10A rerep 4.1µM, KB-V1 cytotox inconclusive, SW480 rerep 5.8µM, KB-3-1 tox 5.2µM
COc1ccc(-n2nc(C(=O)Nc3cc(C)ccn3)c3c4ccccc4n(C)c3c2=O)cc1	none (no result: IL-1B inflam inh, MCF10A rerep, SW480 rerep)
CC(C)n1ncc2c(C(=O)Nc3cccc(C#N)c3)cc(C3CC3)nc21	IL-1B inflam inh -58, MCF10A rerep 23µM, KB-3-1 tox inconclusive
